# According to PubChem BioAssay AID588719 (Southern Research Specialized Biocontainment Screening …, 2011):
# Screen size: about 1,500 compounds; about 920 (61%) were called active. The set was probably picked from earlier hits. The list shows a part of the results. Results with a measured potency or affinity are listed apart. Values without a mark were called inactive. How the calls were made is not given here.
# Assay: Vero 76 cell cytotoxicity, dose response, cytotoxicity control for VEEV inhibitor project (AID 588719)
# Settings: Vero 76 cells viability, cytotoxicity counter-screen; series mostly up to 25 µM; viability: at the top concentration
row,Structure (SMILES),viability [%]
1,Cc1ncc([N+](=O)[O-])n1CC(=O)NCCc1ccccc1,95.3
2,CC1N(C)c2cc(NC(=O)c3ccco3)c(P(=O)(Nc3ccc([N+](=O)[O-])cc3)N3CCOCC3)cc2C1(C)C (stereo not given),70.7
3,CCC(NC(=O)CCCc1ccccc1)c1ccccc1 (stereo not given),91.7
4,CCOc1ccc2nc3cc(NCc4ccc(OC)cc4)ccc3c(N)c2c1,83.8
5,Cc1ccc(NC(=O)C2CCCN2C(=O)OC(C)(C)C)cc1C (stereo not given),87.2
6,COc1ccccc1C=NN=C1c2ccccc2-c2ccccc21,83.9
7,COc1cccc(-c2ccc(NC(=O)C3CCCN(Cc4cnn(C)c4)C3)cc2)c1 (stereo not given),72.5
8,COc1cccc(-c2ccc(NC(=O)C3CCCN(Cc4cnn(C)c4C)C3)cc2)c1 (stereo not given),80.3
9,O=C1C2CCCN2C(c2ccc(F)cc2)N1c1ccc(Cl)cc1 (stereo not given),79.2
10,Cc1cc(NC(=O)c2ccc3nccnc3c2)ccc1Br,90.1
11,C[C@@H]1CCCCO[C@H](CN(C)C(=O)NC2CCCCC2)[C@@H](C)CN([C@H](C)CO)C(=O)c2cc(NC(=O)c3ccccc3)ccc2O1,93
12,COc1cccc(CNC(=O)c2cc3oc4ccccc4c3n2C)c1OC,109
13,CCC1(c2ccccc2)NC(=S)N(c2ccc(C)cc2)N1 (stereo not given),84
14,O=C(COC(=O)CCC(=O)c1ccc(F)cc1)NCc1ccccc1Cl,101
15,O=C(Nc1ccc(C(=O)OC[C@@H]2CCCN3CCCC[C@H]23)cc1)c1cccc(Br)c1,90.9
16,CCCCC(=O)NC(c1ccc(Cl)cc1Cl)c1ccc2cccnc2c1O (stereo not given),40.8
17,CCC(=O)OC1CCC2C3CCC4CC(=O)C=CC4(C)C3CCC12C (stereo not given),85.2
18,CNCCNC[C@H](Cc1cccc2ccccc12)NCCc1ccccc1,94.2
19,Cc1cccc2sc(N(CCCN(C)C)C(=O)c3ccco3)nc12,81.4
20,CCOC(=O)c1c(C)oc2ccc(OCc3cc(C(=O)OC)oc3C)cc12,87.8
21,C=C(C)COc1ccc(-c2nc(N)ncc2-c2ccc(Br)cc2)c(O)c1,80
22,C=CCC1(CCCCC)C(=O)NC(=S)NC1=O,77.4
23,Oc1c(C(Nc2nc3ccccc3s2)c2ccco2)ccc2cccnc12 (stereo not given),43.2
24,O=CC1=C(c2ccccc2)Oc2ccccc2O1,82.1
25,Cc1ccc(S(=O)(=O)c2ccsc2NC(=O)c2ccccc2)cc1,92.4

row,Structure (SMILES),viability [%]
1,Cc1ccc(NC(=O)Nc2ccno2)cc1,91.5
2,Cc1cc(N/N=C/c2cccc([N+](=O)[O-])c2)nc(-n2nc(C)cc2C)n1,76.6
3,CC(C)(C)OC(=O)[C@H](Cc1ccccc1)NC(=O)c1nc[nH]c1C(=O)NC1CCN(C(=O)OC(C)(C)C)CC1,75.8
4,CC1(C)CC(=O)/C(=N/Nc2ccc(Cl)cc2)CO1,87.7
5,CN1CCN(c2ccc(NC(=O)c3cccc(OCc4ccccc4)c3)cc2)CC1,81
6,CCCCOc1ccc(C(=O)Nc2ccc(N3CCN(C)CC3)cc2)cc1,89.9
7,CCCn1cnc2c(SCc3ccccc3Cl)nc(N)nc21,80.5
8,O=C(NCCc1csc(-c2cccnc2)n1)c1ccccc1Br,94.9
9,CCN(CC)CCCNC(=O)c1oc2ccc(S(=O)(=O)N3CC(C)CC(C)C3)cc2c1C (stereo not given),95.3
10,Cc1ccccc1-c1n[nH]c(=S)n1/N=C/c1c(C)nn(-c2ccccc2)c1C,87.3
11,COc1ccccc1C1N(c2ccc(Cl)cc2)C(=O)C2CCCN21 (stereo not given),82.5
12,CNc1nc(Cl)nc2c1ncn2-c1ccccc1,81.9
13,Cc1cc(=O)[nH]c(N/N=C/c2ccc(OC(=O)c3cccnc3)cc2)n1,89
14,O=S1(=O)CCC(NC(=S)SCCOc2ccccc2)C1 (stereo not given),74.7
15,Nc1[nH]nc2nc(NCc3ccccc3)c3c(c12)CCN(Cc1ccccc1)C3,76.5
16,Cc1ccc(N2C(=O)NC(=O)/C(=C\C=C\c3ccco3)C2=O)cc1,84.2
17,CCc1ccc(N2C(=O)NC(=O)/C(=C\C=C\c3ccco3)C2=O)cc1,93.4
18,Nc1nc(CN2CCN(c3ccccn3)CC2)nc(Nc2ccc(Cl)cc2)n1,73.1
19,Cc1[nH]c(C)c(S(=O)(=O)N2CCN(c3cccc(C(F)(F)F)c3)CC2)c1C(=O)N1CCCCC1,70.3
20,COc1ccccc1OCC(=O)Nc1nc2c(s1)CCCC2,75.5
21,O=C(NCCCN1CCOCC1)c1ccc(/C=C2\Oc3ccccc3N(Cc3ccccc3F)C2=O)cc1,89.8
22,O=C1Nc2cc(C(=O)NCCCN3CCOCC3)ccc2S/C1=C/c1cccc(Cl)c1,95
23,COc1cc(NC(=S)N(C)C)c(OC)cc1Cl,103
24,COC(=O)c1cc(Cl)c(NC(=O)c2ccc(C(C)(C)C)cc2)cc1OC,70.6
25,CCc1ccc(-c2cc3c(=O)n(CC(=O)NCCCN4CCN(CC)CC4)nc(C)n3n2)cc1,83.6

row,Structure (SMILES),viability [%]
1,O=C(NC1CC1)C1=C[C@@H](C2CCCCC2)C[C@@H](OCc2ccc(CO)cc2)O1,84.6
2,NC(=O)C1=C[C@H](C2CCCCC2)C[C@H](OCc2ccc(CO)cc2)O1,96
3,Cc1cccc(NC(=O)C(C)Sc2nc3ccccc3c(=O)n2CCCN2CCOCC2)c1 (stereo not given),77.5
4,CC(=O)C1C2c3ccccc3OC1(C)N=c1s/c(=C/c3cn(C)nc3C)c(=O)n12 (stereo not given),86.7
5,O=C(NC1CCN(Cc2ccccc2)CC1)c1ccc(Oc2cc(Cl)cc(Cl)c2)o1,102
6,c1ccc(COC(CN2CCCCCC2)CN2CCCCCC2)cc1,70.4
7,O=C(c1ccc(-c2ccccc2)c(F)c1)C1CCCN(CCO)C1 (stereo not given),82.1
8,COc1cc2c(cc1OC)C13CCN4CC5=CCOC(CC(=O)O)C(C5CC41)C3N2 (stereo not given),93
9,Cc1c(-c2ccc(OCc3ccccc3)cc2)nc2ccccc2c1C(=O)O,107
10,C[C@@H]1CN([C@H](C)CO)C(=O)CCCn2nncc2CO[C@@H]1CN(C)C(=O)Nc1ccc(N2CCCCC2)cc1,96.2
11,COc1cccc(/C=C/c2n[nH]c(=O)c(C#N)c2C)c1,70.6
12,CC(C)CN(C(=O)COC(=O)/C=C/c1ccc(Cl)c(Cl)c1)c1c(N)n(Cc2ccccc2)c(=O)[nH]c1=O,74.3
13,O=C1C2C3C=CC(C4CC34)C2C(=O)N1CCCCN1CCN(c2ccc(F)cc2)CC1 (stereo not given),72.1
14,Cc1ccc(NC(=O)c2ccc(CN3CCN(C)CC3)cc2)cc1Nc1nccc(-c2cccnc2)n1,72
15,COc1ccc(-c2cc(-c3ccc(F)cc3)nc(N3CCN(C)CC3)n2)cc1,84.9
16,COCC(C)n1c(SCc2cc(=O)n3cc(C)ccc3n2)nc2ccccc2c1=O (stereo not given),81.7
17,Cc1ccc2oc(=O)c3cnn(CC(=O)Nc4ccccc4N4CCN(C)CC4)c3c2c1,82.2
18,Cc1cccc(NC(=O)CSc2nc3ccccc3nc2N2CCCC2)c1,74.6
19,CC(=O)c1cccc(NC(=O)/C=C/c2ccc([N+](=O)[O-])s2)c1,88
20,COc1cc(NC(=O)c2ccc(-c3cccc([N+](=O)[O-])c3)o2)ccc1NC(=O)C(C)C,82.7
21,O=C1c2cccc3cc([N+](=O)[O-])cc(c23)C(=O)N1c1ccccc1O,81.5
22,COc1ccc(C(Nc2cccc([N+](=O)[O-])c2)P(=O)(OC(C)C)OC(C)C)cc1 (stereo not given),93.5
23,CCCNC(=O)N1CCN(c2nc(C(C)C)c3c(c2C#N)CC(C)(C)OC3)CC1,76
24,Cc1ccccc1NC(=S)/C(=C(\[O-])c1ccc(C)c([N+](=O)[O-])c1)[n+]1ccccc1,97.6
25,O=C(Nc1ccccc1)c1cccc(Cn2cc(C(F)(F)F)ccc2=O)c1,80.6

row,Structure (SMILES),viability [%]
1,Cc1cc(C(=O)NC2CCCc3c2cnn3-c2cccc(C)c2C)no1 (stereo not given),64.3
2,CCOC(=O)C1C(=O)C(=O)N(C2CCCCC2)C1C(=O)OCC (stereo not given),99.2
3,C/C(N)=C(/C#N)C(=O)COC(=O)c1cc(C)n(-c2ccc(F)cc2)c1C,76.3
4,CCCn1c(SCC(=O)N(C)C2CCS(=O)(=O)C2)nc2sc3c(c2c1=O)CCC3 (stereo not given),73.6
5,Cc1cccc(C)c1OCC(=O)N(Cc1cccs1)C1CCS(=O)(=O)C1 (stereo not given),88
6,CN(C(=O)CCN1C(=O)/C(=C/c2ccccc2F)SC1=S)C1CCS(=O)(=O)C1 (stereo not given),97.8
7,O=C(Cn1c(=O)sc2ccccc21)Nc1nc2c(s1)CCCC2,97.1
8,NC(=O)CC(NC(=O)Cc1ccc(Br)cc1)c1ccc(N2CCC(Cc3ccccc3)CC2)c([N+](=O)[O-])c1 (stereo not given),75.1
9,CCCCCCCCCC(=O)N[C@@H]1c2cc(OC)c(OC)cc2C[C@H]1OCc1ccccc1,81.8
10,CN(C)CCCN(C(=O)c1cc(-c2cccs2)nc2ccccc12)c1nc2ccc(F)cc2s1,81
11,CCCn1nc(NC(=O)c2cccs2)c2cc3cccc(C)c3nc21,83
12,COc1ccc(/C=N/NC(=O)c2cc[n+]([O-])cc2)cc1OC,94.5
13,COc1ccccc1C(CNC(=O)CNC(=O)c1ccc(Cl)c(Cl)c1)N1CCCC1 (stereo not given),89
14,C/C(=N\NC(=O)c1ccc(N/N=C(\C)c2ccc(O)cc2)cc1)c1ccc(O)cc1,86
15,C/C(=N/OCO/N=C(/C)c1ccc(F)cc1)c1ccc(F)cc1,81.7
16,Cc1ccc(S(=O)(=O)C2(C(=O)NCc3ccccc3Cl)CC2)cc1,86
17,Cc1ccccc1CN(C)C(C)C(=O)Nc1ccccc1F (stereo not given),92.6
18,Cc1ccccc1NC(=NCCCN1CC1)Nc1ccccc1C,82.8
19,O=C1C2CCCN2C(c2cccs2)N1c1ccc(Cl)cc1 (stereo not given),86.3
20,C[C@@H]1CN([C@H](C)CO)C(=O)CCCn2nncc2CO[C@H]1CN(C)C(=O)C1CC1,102
21,CC(C)[N+]1=C2C=CC=CC=C2SC12C([N+](=O)[O-])=CC(=[N+]([O-])[O-])C=C2[N+](=O)[O-] (stereo not given),84.7
22,O=C(Nc1csc([N+](=O)[O-])c1)Nc1ccccc1Cl,82.5
23,Cc1ccc(CS(=O)Cc2ccc(C(=O)N3CCN(c4cccc(C)c4C)CC3)o2)cc1 (stereo not given),97.3
24,CCC(=O)N1CCN(c2ccc(Cl)cc2NC(=O)c2cccc([N+](=O)[O-])c2)CC1,99.8
25,COc1ccc(Cl)cc1C=CC=Nc1ccc(S(N)(=O)=O)cc1,73.1
